Results published in publication PMC7862700, “An all-to-all approach to the identification of sequence-specific readers for epigenetic DNA modifications on cytosine”.

Tests used:
Experiment in all cases: DAPPL (digital affinity profiling via proximity ligation, sequencing); 10 mM Tris-HCl pH 7.5, 50 mM NaCl, 1 mM DTT, 4% glycerol, room temperature, 30 min; GST-TFs on glutathione beads, 16-mer random dsDNA library, 0.1% formaldehyde crosslink after washing; high values mean tight binding
[1] = biological target: T1, FLI1 (Homo sapiens, UniProt Q01543 1-452); settings: protein: recombinant; tags: N-terminal GST; dsDNA, one strand shown
T1 sequence: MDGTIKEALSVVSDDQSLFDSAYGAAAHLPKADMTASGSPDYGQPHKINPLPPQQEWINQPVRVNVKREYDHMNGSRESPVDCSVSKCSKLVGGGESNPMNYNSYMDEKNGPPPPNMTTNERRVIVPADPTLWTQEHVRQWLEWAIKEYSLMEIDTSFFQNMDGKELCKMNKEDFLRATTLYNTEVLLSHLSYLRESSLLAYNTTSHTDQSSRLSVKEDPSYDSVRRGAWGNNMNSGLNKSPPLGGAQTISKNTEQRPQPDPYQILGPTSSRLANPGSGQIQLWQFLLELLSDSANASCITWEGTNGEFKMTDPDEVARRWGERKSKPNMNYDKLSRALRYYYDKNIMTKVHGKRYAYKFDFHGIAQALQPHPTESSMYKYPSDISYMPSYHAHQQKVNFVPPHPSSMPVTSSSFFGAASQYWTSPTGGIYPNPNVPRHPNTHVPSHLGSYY
How it was run: (§1)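 Yeast served to express human transcription factors as GST fusions, which were then captured on glutathione beads and labelled with DNA barcodes. Pooled with a tag-only sample, they were incubated with 200 nmole of a 16-mer random double-stranded DNA library for 30 min at room temperature in Tris/NaCl/DTT/glycerol buffer, washed, crosslinked with 0.1% formaldehyde, ligated by proximity, amplified by PCR and sequenced. Dividing each hexamer's read frequency for a factor by its frequency for the tag-only sample gives the binding signal.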

[2] = biological target: T2, ELK1 (Homo sapiens, UniProt P19419 1-428); settings: protein: recombinant; tags: N-terminal GST; dsDNA, one strand shown
T2 sequence: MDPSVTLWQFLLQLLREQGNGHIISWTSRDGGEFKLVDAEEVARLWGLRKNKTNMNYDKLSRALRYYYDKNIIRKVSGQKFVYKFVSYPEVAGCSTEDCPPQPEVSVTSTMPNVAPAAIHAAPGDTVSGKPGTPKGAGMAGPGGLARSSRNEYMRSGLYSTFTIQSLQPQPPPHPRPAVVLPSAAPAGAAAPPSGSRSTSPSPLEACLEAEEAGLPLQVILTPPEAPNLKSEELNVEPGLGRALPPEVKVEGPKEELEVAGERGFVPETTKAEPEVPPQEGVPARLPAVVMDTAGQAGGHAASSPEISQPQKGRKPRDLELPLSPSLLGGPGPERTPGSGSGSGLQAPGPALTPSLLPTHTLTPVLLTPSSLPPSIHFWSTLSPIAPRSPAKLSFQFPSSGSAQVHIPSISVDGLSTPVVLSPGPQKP
How it was run: as §1

[3] = biological target: T3, GABPA (Homo sapiens, UniProt Q06546 1-454); settings: protein: recombinant; tags: N-terminal GST; dsDNA, one strand shown
T3 sequence: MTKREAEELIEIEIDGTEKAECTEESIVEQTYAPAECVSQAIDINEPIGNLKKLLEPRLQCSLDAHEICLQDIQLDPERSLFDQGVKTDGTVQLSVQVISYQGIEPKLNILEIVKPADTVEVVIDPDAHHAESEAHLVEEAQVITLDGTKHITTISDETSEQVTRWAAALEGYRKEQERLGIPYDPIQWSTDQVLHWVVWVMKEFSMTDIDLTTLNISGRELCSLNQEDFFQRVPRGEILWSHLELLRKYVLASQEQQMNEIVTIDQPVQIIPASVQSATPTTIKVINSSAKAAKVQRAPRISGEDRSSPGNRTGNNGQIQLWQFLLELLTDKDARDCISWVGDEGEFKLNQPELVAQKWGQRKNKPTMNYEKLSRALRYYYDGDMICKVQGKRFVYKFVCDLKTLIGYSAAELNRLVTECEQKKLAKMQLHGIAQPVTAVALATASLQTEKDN
How it was run: as §1

[4] = biological target: T4, ERG (Homo sapiens, UniProt P11308 1-479); settings: protein: recombinant; tags: N-terminal GST; dsDNA, one strand shown
T4 sequence: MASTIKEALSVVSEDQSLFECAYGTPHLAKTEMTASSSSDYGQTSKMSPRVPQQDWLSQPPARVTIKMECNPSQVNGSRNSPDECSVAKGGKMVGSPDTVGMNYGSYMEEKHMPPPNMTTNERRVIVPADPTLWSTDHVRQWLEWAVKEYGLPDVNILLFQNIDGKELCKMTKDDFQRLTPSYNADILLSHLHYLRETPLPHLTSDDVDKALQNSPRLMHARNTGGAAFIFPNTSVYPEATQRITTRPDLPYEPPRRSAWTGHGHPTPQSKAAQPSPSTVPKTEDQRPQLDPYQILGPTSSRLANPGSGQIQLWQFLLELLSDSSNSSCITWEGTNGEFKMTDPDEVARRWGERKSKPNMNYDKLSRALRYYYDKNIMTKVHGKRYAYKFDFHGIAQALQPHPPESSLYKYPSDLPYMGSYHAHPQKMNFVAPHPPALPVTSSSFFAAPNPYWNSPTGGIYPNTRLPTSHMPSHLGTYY
How it was run: as §1

[5] = biological target: ELF1 (Homo sapiens, UniProt P32519 1-619); settings: protein: recombinant; tags: N-terminal GST; dsDNA, one strand shown
How it was run: as §1

[6] = biological target: SPI1 (Homo sapiens, UniProt P17947 1-270); settings: protein: recombinant; tags: N-terminal GST; dsDNA, one strand shown
How it was run: as §1

[7] = biological target: SPIB (Homo sapiens, UniProt Q01892 1-262); settings: protein: recombinant; tags: N-terminal GST; dsDNA, one strand shown
How it was run: as §1

[8] = biological target: T5, ELK3 (Homo sapiens, UniProt P41970 1-407); settings: protein: recombinant; tags: N-terminal GST; dsDNA, one strand shown
T5 sequence: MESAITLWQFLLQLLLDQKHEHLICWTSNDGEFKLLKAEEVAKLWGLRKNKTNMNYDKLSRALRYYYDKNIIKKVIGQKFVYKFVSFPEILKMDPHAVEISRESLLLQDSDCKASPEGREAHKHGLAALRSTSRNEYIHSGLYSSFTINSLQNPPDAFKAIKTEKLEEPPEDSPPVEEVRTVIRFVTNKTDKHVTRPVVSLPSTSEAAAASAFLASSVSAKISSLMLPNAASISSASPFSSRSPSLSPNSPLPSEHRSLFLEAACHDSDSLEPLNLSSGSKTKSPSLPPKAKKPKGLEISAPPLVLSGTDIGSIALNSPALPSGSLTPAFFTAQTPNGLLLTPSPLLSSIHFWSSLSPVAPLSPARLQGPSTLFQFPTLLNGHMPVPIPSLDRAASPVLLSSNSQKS
How it was run: as §1

[9] = biological target: T6, FEV (Homo sapiens, UniProt Q99581 1-238); settings: protein: recombinant; tags: N-terminal GST; dsDNA, one strand shown
T6 sequence: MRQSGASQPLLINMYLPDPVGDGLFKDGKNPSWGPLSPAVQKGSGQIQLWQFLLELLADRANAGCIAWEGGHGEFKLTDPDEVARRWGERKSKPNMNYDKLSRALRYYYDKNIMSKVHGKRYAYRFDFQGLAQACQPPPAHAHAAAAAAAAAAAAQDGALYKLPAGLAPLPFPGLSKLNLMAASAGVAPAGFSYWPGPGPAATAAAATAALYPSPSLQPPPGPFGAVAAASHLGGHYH
How it was run: as §1

[10] = biological target: ETV5 (Homo sapiens, UniProt P41161 1-510); settings: protein: recombinant; tags: N-terminal GST; dsDNA, one strand shown
How it was run: as §1

[11] = biological target: HSF1 (Homo sapiens, UniProt Q00613 1-529); settings: protein: recombinant; tags: N-terminal GST; chain copies: 3; dsDNA, one strand shown
How it was run: as §1

[12] = biological target: T7, SPIC (Homo sapiens, UniProt Q8N5J4 1-248); settings: protein: recombinant; tags: N-terminal GST; dsDNA, one strand shown
T7 sequence: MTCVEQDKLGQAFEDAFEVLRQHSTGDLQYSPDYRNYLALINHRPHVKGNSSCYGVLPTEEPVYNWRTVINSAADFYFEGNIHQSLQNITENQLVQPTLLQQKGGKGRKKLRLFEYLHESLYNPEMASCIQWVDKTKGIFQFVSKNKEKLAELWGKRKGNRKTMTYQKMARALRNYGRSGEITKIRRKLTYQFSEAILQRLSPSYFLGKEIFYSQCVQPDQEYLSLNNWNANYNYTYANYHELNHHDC
How it was run: as §1

[13] = biological target: ELF4 (Homo sapiens, UniProt Q99607 1-663); settings: protein: recombinant; tags: N-terminal GST; dsDNA, one strand shown
How it was run: as §1

[14] = biological target: T8, ELK4 (Homo sapiens, UniProt P28324-2 1-405); settings: protein: recombinant; tags: N-terminal GST; dsDNA, one strand shown
T8 sequence: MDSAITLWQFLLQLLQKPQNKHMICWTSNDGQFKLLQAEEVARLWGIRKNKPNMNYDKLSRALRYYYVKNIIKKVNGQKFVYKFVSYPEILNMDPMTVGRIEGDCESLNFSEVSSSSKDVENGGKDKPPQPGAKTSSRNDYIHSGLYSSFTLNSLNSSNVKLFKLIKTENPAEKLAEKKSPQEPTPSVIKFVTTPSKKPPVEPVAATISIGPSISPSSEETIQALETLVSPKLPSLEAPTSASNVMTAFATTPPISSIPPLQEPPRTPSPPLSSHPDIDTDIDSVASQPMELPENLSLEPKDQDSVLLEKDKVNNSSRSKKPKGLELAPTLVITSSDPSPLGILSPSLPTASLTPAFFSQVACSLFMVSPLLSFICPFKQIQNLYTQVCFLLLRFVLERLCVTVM
How it was run: as §1

[15] = biological target: T9, ELF3 (Homo sapiens, UniProt P78545 1-371); settings: protein: recombinant; tags: N-terminal GST; dsDNA, one strand shown
T9 sequence: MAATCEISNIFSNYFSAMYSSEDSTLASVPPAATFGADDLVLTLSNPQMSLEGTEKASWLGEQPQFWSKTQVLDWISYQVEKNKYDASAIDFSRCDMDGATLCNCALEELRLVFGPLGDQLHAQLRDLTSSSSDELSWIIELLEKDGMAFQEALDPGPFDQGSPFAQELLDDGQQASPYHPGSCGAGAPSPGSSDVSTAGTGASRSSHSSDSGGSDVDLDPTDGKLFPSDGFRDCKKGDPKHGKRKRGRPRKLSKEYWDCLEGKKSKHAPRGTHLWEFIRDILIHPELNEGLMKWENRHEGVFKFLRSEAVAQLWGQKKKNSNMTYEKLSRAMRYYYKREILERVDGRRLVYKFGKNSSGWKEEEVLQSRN
How it was run: as §1

[16] = biological target: CRX (Homo sapiens, UniProt O43186 1-299); settings: protein: recombinant; tags: N-terminal GST; dsDNA, one strand shown
How it was run: as §1

[17] = biological target: ETV1 (Homo sapiens, UniProt P50549 1-477); settings: protein: recombinant; tags: N-terminal GST; dsDNA, one strand shown
How it was run: as §1

Sequence of SPIB (Q01892 whole entry): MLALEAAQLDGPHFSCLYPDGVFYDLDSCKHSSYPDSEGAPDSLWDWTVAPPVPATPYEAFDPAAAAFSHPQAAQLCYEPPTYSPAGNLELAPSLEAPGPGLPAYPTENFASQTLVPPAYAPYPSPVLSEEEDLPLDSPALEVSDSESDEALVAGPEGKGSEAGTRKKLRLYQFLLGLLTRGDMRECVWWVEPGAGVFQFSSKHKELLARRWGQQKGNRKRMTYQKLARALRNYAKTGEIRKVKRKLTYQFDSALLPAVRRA
Sequence of HSF1 (Q00613 whole entry): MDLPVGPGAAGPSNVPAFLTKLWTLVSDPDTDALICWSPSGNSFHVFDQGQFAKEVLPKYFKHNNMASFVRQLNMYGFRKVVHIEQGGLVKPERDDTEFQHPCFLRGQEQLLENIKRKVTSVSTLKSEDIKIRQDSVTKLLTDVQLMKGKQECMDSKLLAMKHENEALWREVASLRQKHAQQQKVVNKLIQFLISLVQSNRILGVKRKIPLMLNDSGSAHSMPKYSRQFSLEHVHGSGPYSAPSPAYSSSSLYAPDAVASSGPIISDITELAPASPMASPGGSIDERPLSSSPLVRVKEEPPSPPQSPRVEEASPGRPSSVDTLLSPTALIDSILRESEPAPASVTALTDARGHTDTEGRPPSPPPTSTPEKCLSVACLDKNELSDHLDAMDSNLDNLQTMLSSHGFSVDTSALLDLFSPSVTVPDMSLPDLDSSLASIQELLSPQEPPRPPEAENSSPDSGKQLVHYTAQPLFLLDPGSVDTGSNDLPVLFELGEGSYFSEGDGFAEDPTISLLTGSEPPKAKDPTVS
Sequence of ETV5 (P41161 whole entry): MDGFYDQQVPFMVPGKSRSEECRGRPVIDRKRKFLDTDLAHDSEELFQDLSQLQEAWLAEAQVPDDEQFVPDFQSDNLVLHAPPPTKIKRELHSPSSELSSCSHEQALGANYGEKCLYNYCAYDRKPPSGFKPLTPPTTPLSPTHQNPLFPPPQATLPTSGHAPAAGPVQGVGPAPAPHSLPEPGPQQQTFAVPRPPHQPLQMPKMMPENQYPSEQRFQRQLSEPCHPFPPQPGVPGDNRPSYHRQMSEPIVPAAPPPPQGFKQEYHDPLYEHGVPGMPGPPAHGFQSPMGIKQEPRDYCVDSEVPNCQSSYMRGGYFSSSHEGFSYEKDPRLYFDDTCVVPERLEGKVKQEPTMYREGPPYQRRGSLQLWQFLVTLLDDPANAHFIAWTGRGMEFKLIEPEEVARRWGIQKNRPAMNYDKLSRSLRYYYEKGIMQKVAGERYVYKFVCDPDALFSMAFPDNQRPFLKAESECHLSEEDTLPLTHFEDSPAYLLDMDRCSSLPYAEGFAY
Sequence of ETV1 (P50549 whole entry): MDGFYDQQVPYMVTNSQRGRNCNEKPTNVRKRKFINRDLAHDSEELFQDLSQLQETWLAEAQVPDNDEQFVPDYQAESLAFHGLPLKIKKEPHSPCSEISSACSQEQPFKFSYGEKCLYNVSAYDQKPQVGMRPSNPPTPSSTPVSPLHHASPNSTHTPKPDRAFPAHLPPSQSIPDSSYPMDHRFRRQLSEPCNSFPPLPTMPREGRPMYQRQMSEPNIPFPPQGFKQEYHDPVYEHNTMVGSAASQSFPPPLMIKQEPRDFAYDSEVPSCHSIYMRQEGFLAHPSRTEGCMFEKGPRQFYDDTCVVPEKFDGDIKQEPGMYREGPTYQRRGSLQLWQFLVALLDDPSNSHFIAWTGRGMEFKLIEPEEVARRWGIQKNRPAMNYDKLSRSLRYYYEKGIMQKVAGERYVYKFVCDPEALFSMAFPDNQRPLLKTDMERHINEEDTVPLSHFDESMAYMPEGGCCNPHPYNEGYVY
Sequence of CRX (O43186 whole entry): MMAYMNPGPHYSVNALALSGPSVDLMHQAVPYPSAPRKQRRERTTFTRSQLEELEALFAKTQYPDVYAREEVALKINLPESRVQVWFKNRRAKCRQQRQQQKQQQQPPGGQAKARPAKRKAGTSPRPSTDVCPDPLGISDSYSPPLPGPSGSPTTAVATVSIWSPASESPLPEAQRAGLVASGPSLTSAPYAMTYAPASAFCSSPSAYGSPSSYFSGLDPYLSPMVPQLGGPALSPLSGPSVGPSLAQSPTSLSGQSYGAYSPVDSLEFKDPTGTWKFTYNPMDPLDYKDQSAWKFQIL
Sequence of ELF4 (Q99607 whole entry): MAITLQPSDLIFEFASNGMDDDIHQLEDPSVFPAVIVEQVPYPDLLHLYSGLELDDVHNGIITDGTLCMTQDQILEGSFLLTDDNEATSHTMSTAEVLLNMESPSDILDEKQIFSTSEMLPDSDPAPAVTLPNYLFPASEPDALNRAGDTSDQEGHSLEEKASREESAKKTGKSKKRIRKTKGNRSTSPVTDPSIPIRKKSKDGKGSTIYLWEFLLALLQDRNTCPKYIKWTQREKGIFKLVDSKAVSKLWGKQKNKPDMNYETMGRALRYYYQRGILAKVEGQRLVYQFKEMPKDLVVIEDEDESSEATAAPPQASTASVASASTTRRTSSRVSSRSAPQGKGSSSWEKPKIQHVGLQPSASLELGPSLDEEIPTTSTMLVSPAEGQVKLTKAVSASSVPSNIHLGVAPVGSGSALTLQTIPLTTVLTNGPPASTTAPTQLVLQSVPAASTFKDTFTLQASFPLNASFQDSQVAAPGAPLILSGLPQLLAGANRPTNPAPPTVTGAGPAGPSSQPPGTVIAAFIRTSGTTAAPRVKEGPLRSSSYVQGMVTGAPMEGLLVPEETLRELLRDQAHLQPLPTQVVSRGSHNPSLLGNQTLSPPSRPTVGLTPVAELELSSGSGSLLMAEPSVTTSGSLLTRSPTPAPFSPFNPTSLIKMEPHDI
Sequence of ELF1 (P32519 whole entry): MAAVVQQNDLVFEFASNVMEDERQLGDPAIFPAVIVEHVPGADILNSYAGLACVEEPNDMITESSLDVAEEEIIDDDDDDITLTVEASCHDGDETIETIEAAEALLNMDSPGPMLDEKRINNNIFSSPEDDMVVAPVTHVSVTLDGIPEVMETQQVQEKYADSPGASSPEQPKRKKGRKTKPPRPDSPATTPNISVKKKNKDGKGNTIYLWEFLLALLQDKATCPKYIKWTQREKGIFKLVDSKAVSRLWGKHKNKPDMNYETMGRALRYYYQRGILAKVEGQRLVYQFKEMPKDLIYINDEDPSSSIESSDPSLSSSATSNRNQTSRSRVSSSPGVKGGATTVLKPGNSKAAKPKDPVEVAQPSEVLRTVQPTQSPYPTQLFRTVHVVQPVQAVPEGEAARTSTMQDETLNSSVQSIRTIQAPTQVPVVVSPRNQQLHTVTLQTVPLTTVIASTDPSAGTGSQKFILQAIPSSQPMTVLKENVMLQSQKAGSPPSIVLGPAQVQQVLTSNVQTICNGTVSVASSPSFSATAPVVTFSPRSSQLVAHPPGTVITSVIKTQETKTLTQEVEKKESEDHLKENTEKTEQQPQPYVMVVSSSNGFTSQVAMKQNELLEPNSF

GCTTTT was tested. Which binding signal [1] did it give?
The binding signal was 1.06 fold enrichment (6-mer frequency, TF over GST control).

And the binding signal [2]?
Its binding signal is 1.05 fold enrichment (6-mer frequency, TF over GST control).

And the binding signal [3]?
Its binding signal is 1.16 fold enrichment (6-mer frequency, TF over GST control).

And the binding signal [4]?
Its binding signal is 1 fold enrichment (6-mer frequency, TF over GST control).

And the binding signal [5]?
The binding signal was 1.09 fold enrichment (6-mer frequency, TF over GST control).

What about the binding signal [6] of the same sequence?
Its binding signal is 1.33 fold enrichment (6-mer frequency, TF over GST control).

What about the binding signal [7] of the same sequence?
The binding signal was 1.16 fold enrichment (6-mer frequency, TF over GST control).

What about the binding signal [8] of the same sequence?
The binding signal was 1.11 fold enrichment (6-mer frequency, TF over GST control).

And the binding signal [9]?
The binding signal was 1.07 fold enrichment (6-mer frequency, TF over GST control).

What about the binding signal [10] of the same sequence?
Its binding signal is 1.09 fold enrichment (6-mer frequency, TF over GST control).

And the binding signal [11]?
The binding signal was 1.12 fold enrichment (6-mer frequency, TF over GST control).

What about the binding signal [12] of the same sequence?
Its binding signal is 1.12 fold enrichment (6-mer frequency, TF over GST control).

And the binding signal [13]?
Its binding signal is 1.18 fold enrichment (6-mer frequency, TF over GST control).

What about the binding signal [14] of the same sequence?
Its binding signal is 1.17 fold enrichment (6-mer frequency, TF over GST control).

What about the binding signal [15] of the same sequence?
The binding signal was 1.14 fold enrichment (6-mer frequency, TF over GST control).

What about the binding signal [16] of the same sequence?
The binding signal was 1.32 fold enrichment (6-mer frequency, TF over GST control).

What about the binding signal [17] of the same sequence?
Its binding signal is 1.1 fold enrichment (6-mer frequency, TF over GST control).
